The values that follow come from the supplement of paper PMC9801561.

± gives the standard deviation of the averaged measurements.

The test system of the experiment is Escherichia coli Nissle 1917. Nature of the experiment: area under OmniLog respiration curve over 48 h (OmniLog units x h); higher = more growth / nutrient utilisation; extreme values may be limits of the assay. The settings on record: nutrient role: sole phosphorus source (pyruvate carbon); incubation: 48 h, 37 °C.
With `O=P(O)(O)OP(=O)(O)O` [Pyrophosphate], the “area under OmniLog respiration curve” value turned out to be 9320 ± 480.

In the case of `Nc1nc2c(ncn2[C@@H]2O[C@H](CO)[C@@H](OP(=O)(O)O)[C@H]2O)c(=O)[nH]1` [Guanosine 3`-Monophosphate], the “area under OmniLog respiration curve” value was 9730 ± 510. With `Nc1nc2c(ncn2[C@@H]2O[C@H](COP(=O)(O)O)[C@@H](O)[C@H]2O)c(=O)[nH]1` [Guanosine 5`-Monophosphate], the “area under OmniLog respiration curve” value worked out at 9210 ± 900. On to `O=P(O)(O)OC[C@H]1OC(O)[C@@H](O)[C@@H](O)[C@@H]1O` (stereo partly drawn) [D-Mannose-6-Phosphate], for which the “area under OmniLog respiration curve” value was found to be 8540 ± 570.

In the case of `Nc1ncnc2c1ncn2[C@@H]1O[C@@H]2COP(=O)(O)O[C@H]2[C@H]1O` [Adenosine 3`,5`-Cyclic Monophosphate], the “area under OmniLog respiration curve” value worked out at 5670 ± 1300. With `O=P(O)(O)OC[C@H]1OC(O)C[C@@H](O)[C@@H]1O` (stereo partly drawn) [2-Deoxy-D-Glucose 6-Phosphate], the “area under OmniLog respiration curve” value amounted to 4.72. The figure for `Nc1ccn([C@@H]2O[C@H](COP(=O)(O)O)[C@@H](O)[C@H]2O)c(=O)n1` [Cytidine 5`-Monophosphate] is 8880 ± 960; for `O=c1ccn(C2OC(COP(=O)(O)O)C(O)C2O)c(=O)[nH]1` (stereo not drawn) [Uridine 5`-Monophosphate] it is 8960 ± 820.
